Sampled rows, rich in hits. Any-hit rate of the full collection: about 3.7%.
PTHR1 ag = activates the human parathyroid hormone receptor PTHR1; HEK293 GP2 PTHR1 cells, GloSensor cAMP luminescence, 1 h; 410,000 compounds, 0.075% hits; AID 743266; Q03431; Potency, µM (highest dose often 115 µM), without a hit: at the highest dose activation, actives largely listed as activators; also: potency is read from the fitted curve at half-maximal effect; nearly all actives have a fitted effect of over 55% in size
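HEK-293-derived GP2 cells expressing PTHR1 and a GloSensor cAMP reporter, 3,000/well, plated overnight, given luciferin plus IBMX (each 0.5 mM as added) for 1 h at 37 °C, then compound for 1 h at 37 °C. Luminescence was read after 15 min at room temperature.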
D3 ag = agonists of human D3 dopamine receptor | P35462 | D3R DiscoveRx beta-arrestin cells, luminescence, 90 min | max activation, % | 410,000 compounds, 0.58% hits | AID 652048; in the data active = max activation above about 30%; also: 0% is about no effect
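Agonist mode: compounds and dopamine controls were applied to plated cells for 90 min at 37 degrees C after an overnight attachment at 1500 cells/well. Luminescent read-out followed 30 - 60 minutes at room temperature with DiscoveRx detection reagent.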
RGS4 inh = blocks human RGS4-accelerated GTP hydrolysis; P49798; Transcreener GDP fluorescence polarization, RGS4-accelerated GTP hydrolysis; Potency, µM (top dose mostly 114 µM), for inactives: at the highest dose activity change, negative = inhibition, usual class: inhibitors; 390,000 compounds, 0.039% hits; also: potency is read from the fitted curve at half-maximal effect; % is scaled to controls: 0 for no effect and ±100 for the full control effect; nearly all actives have a fitted effect of over 75% in size
Target sequence (P49798 whole entry, looked up): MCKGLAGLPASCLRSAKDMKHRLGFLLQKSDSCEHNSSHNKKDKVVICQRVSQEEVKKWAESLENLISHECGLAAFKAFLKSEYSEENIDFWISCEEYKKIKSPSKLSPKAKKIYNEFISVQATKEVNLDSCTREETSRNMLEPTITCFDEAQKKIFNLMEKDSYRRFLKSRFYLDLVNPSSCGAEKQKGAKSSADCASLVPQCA
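MLSMR compounds (23 nl, pin-transferred) preincubated 10 min at room temperature with a 500nM (2x) first reagent, then RGS4 at 900nM (2x) plus Transcreener GDP mix added; fluorescence polarization (620/688 nm) read before and after 90 min at 30 °C.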
DRD3 antagonist = D3 dopamine receptor (human) antagonism. P35462. D3R cells, DiscoveRx beta-arrestin luminescence, antagonist mode; hits give low values. max response, negative = inhibition, %. 360,000 compounds, 2.5% hits; in the data active = max response below about -50%; inconclusive = no clear call, values can overlap the other calls; also: % is scaled to controls: 0 for no effect and ±100 for the full control effect
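Cells plated overnight at 1500 cells/well, then exposed to library compounds with dopamine controls for 90 minutes at 37 degrees C. DiscoveRx reagent added for 30–60 minutes at room temperature; luminescence read, quantitative HTS format.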
B2AR arrestin = agonists driving beta-arrestin recruitment to human beta2-adrenergic receptor; P07550; beta-arrestin recruitment to beta2AR, cell-based reporter; Potency, µM (titrated, usually from 46.1 µM), without a hit: top-dose activation, usual class: activators; 330,000 compounds, 0.02% hits;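 also: potency is read from the fitted curve at half-maximal effect; 0% = DMSO controls and full agonism = EC100 isoproterenol or metaproterenol; nearly all actives have a fitted effect of over 65% in size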
Target sequence (P07550 whole entry, looked up): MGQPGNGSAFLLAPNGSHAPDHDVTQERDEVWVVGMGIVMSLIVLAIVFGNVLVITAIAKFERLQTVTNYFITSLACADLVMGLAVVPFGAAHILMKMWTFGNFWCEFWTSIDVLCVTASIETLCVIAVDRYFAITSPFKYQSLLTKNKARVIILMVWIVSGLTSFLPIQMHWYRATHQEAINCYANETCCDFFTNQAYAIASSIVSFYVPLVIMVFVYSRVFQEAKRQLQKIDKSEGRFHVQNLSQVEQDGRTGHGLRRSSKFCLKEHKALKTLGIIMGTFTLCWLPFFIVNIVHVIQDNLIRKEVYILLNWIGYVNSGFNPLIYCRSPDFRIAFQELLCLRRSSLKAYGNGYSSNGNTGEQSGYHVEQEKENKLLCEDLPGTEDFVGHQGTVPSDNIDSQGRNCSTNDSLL
BRCA1 expr act = activators of BRCA1 expression; MCF7-BRCA1-FFLuc reporter, luminescence, 48 h; response scale: scaled: vehicle 0%, 10 µM genistein 100%; Potency, µM (series often up to 46.1 µM), for inactives: at the highest dose activation, actives largely listed as activators; 380,000 compounds, 1.1% hits; AID 624202; also: potency is read from the fitted curve at half-maximal effect; nearly all actives have a fitted effect of over 80% in size
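Using MCF7 cells harboring a BRCA1 firefly luciferase reporter, plated 2 h before compound pinning, the screen measured luminescence after 48 h incubation. Responses were normalized to DMSO and 10 microM genistein, then fitted for concentration-effect.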
* hit, by the source's call; i = inactive; u = inconclusive; x = no result given; [ ] = dose if it differs, or a comment. Unless noted, calls follow the shape of the dose curve; as a rule, active = well fitted curve in the direction sought with a large enough effect; inconclusive = small, poorly fitted or top-dose-only effect, or another doubt; inactive = no such curve, though single readings can be large; an effect the other way counts as inactive or inconclusive.

SMILES	PTHR1 ag	D3 ag	RGS4 inh	DRD3 antagonist	B2AR arrestin	BRCA1 expr act
COc1ccc(C2C3C=CCC(c4cccc(/C=C/c5ccccc5)c4)C3C(=O)N2Cc2ccccc2)cc1Cl (stereo unspecified)	x	x	0%	x	x	x
O=C(CSc1ccc(-c2cccs2)nn1)Nc1ccccc1	-15%	4	-22%	12	0%	-8%
CCOC(=O)C1Oc2ccccc2C(c2ccoc2)=C1C(=O)OC (stereo unspecified)	-13%	12	-37%	0	5%	27%
COc1cc(NC(=O)c2ccccc2Cl)ccc1NC(=O)c1cccs1	-21%	-11	9%	-19	0%	6.3µM*
COc1ccccc1Cc1c(-c2cccc(Br)c2)nc2ccc(Cl)cn12	-12%	-10	x	-50*	x	-11%
Cc1ccc(N(C(=O)Cn2nnc(-c3ccc(F)cc3)n2)C(C(=O)NC(C)(C)C)c2ccncc2)cc1 (stereo unspecified)	45µM*	-8	6%	-15	0%	-22%
CC(=O)N[C@@H](Cc1c[nH]c2ccccc12)C(=O)OCC(=O)Nc1cc(C)on1	i	2	-7%	4	x	-4%
CCOc1cc(/C=N/NC(=O)c2cccc([N+](=O)[O-])c2)ccc1OS(=O)(=O)c1ccccc1	i	-2	-19%	-61*	0%	-36%
Nc1c([N+](=O)[O-])cc2c3c(cccc13)CC2	12%	-7	x	-73*	x	3%
O=C(NCCc1ccc(Cl)cc1)c1n[nH]c2ccccc12	i	0	-55%[56.9 µM]	0	0%	79%
C=CC1=C2C=C(C3CC3)N(CCCN(CC)CC)C=C2C(=O)C(C)(OC(=O)c2ccco2)C1=O (stereo unspecified)	i	46*	-11%	-13	x	4%
C=CCc1ccc(OCCCOc2ccc(C)c(C)c2)c(OC)c1	-3%	1	-5%	-19	0%	-10%
CC(C)(C)CC(=O)Nc1cccc(-c2cn3cccnc3n2)c1	-27%	-5	-14%	19	0%	8.9µM*
O=c1c2ccccc2ncn1CCOc1ccccc1[N+](=O)[O-]	i	0	-43%	13	0%	u
COc1cc(Cl)ccc1OCc1cc(C(=O)N(C)CCc2cnn(C)c2)no1	-25%	0	13%	-10	0%	7.1µM*
COc1ccc(C(=O)N2CCC(C(=O)c3ccc(F)cc3)CC2)cc1	-36%	-4	15%[11.4 µM]	3	0%	-29%
Cc1ccc2nc(-c3cccc(N)c3)[nH]c2c1	-33%	5	-24%	8	-1%	-17%
C=CCC1NCCc2c(Br)cccc21 (stereo unspecified)	i	2	-4%	-1	0%	2%
CCN(CC)CCCNC(=O)c1cc2c(Cl)nc3ccccc3c2s1	8%	-28	-4%	-54*	0%	36%
CNc1nn(-c2cccc(Cl)c2)nc1N	-4%	-7	-18%[11.4 µM]	-27	0%	10µM*
Cc1ccc(C)c(C(=O)CN2C(=O)NC3(CCCCCC3)C2=O)c1	-71%	-6	-6%	-13	0%	22%
CC(C)OC(=O)Nc1ccc(Oc2c(F)c(F)c(F)c(F)c2F)cc1	-13%[57.5 µM]	1	4%	-24	0%	0%
Cn1c(=O)c2c(n3ncnc13)NC(=O)CC2c1cccc(F)c1 (stereo unspecified)	i	7	-11%	x	x	41%
CNc1ccc(/C=C2\COc3ccccc3C2=O)cc1[N+](=O)[O-]	-35%	0	6%	9	0%	9%
CCCCC(=O)N1C/C=C\C(c2ccc(OC)cc2)N(Cc2ccc(F)cc2)C(=O)C1Cc1ccccc1 (stereo unspecified)	x	x	-17%	x	x	x
SMILES	PTHR1 ag	D3 ag	RGS4 inh	DRD3 antagonist	B2AR arrestin	BRCA1 expr act
Cc1cc(Cl)ccc1NC(=O)CN1CCC(C(O)(c2ccccc2)c2ccccc2)CC1	i	-7	-17%	-62*	0%	28%
COc1cccc(-c2cnc(C(O)c3ccc(F)cc3)[nH]2)c1 (stereo unspecified)	0%	2	x	2	x	13µM*
Nc1c(S(=O)(=O)O)cc(NC(=O)c2ccccc2)c2c1C(=O)c1ccccc1C2=O	0%	-9	u	-23	-1%	-19%
COc1ccc(C(=O)c2ccccc2O)c(O)c1	-15%	-33	-9%	0	0%	19%
COc1ccc(C2C=C(c3ccc(C)c(C)c3)Nc3ncnn32)c(OC)c1OC (stereo unspecified)	i	-14	-7%	-68*	0%	0%
C[C@@H]1C[C@H]2[C@@H]3CCC4=CC(=O)C=C[C@]4(C)[C@@]3(F)[C@@H](O)C[C@]2(C)[C@@]1(O)C(=O)COC(=O)c1cccc(S(=O)(=O)O)c1	x	6	x	x	x	x
COC(=O)[C@@]12CCCCN1[C@H](c1ccc(-c3ccc(Cl)c(Cl)c3)c(OC)c1)[C@@H]1C(=O)N(C)C(=O)[C@@H]12	-6%	41*	-2%	-23	x	-14%
O=C(NCc1ccccc1)C1CCN(S(=O)(=O)c2cccc3cccnc23)CC1	-41%	1	-3%	14	0%	0%
CCN(C(=O)COC(=O)C1CCN(S(=O)(=O)c2ccc3c(c2)OCCO3)CC1)C1CCCCC1	-22%	2	12%	4	0%	25%
Cc1cc(NC(=O)c2c(F)cccc2F)n(-c2nc3ccccc3[nH]2)n1	-90%	37*	6%	-96*	0%	-84%
Cc1ccc(NC(=O)c2ccc3c(c2)nnn3C)cc1	i	-2	10%	-5	-1%	7.1µM*
CCc1[nH]nc2c1C(c1cccnc1)C(C#N)=C(N)O2 (stereo unspecified)	-1%[57.5 µM]	-2	13%	-21	x	-5%
Cc1c(NC(=O)COC(=O)C2CC3C=CC2C3)c(=O)n(-c2ccccc2)n1C (stereo unspecified)	-23%[57.5 µM]	-6	-23%	-76*	0%	-1%
CCCNC(=O)c1noc2c1CCc1ccccc1-2	-42%	7	6%	28	-1%	48%
O=C(CN1CCC(n2nnc3cc(F)ccc32)CC1)NC1CC1	-5%[57.5 µM]	-9	9%	-57*	-1%	5%
O=C(Oc1cccc2cccnc12)c1cccc([N+](=O)[O-])c1	2%	-21	12%	u	10%	1%
C[C@@H]1CN([C@@H](C)CO)S(=O)(=O)c2ccc(Br)cc2O[C@H]1CN(C)C(=O)C1CCC1	-26%	-6	x	-20	x	-1%
COc1ccccc1CNc1ccc(-c2nc(-c3ccco3)no2)cc1[N+](=O)[O-]	i	4	-4%	x	x	0%
CCCCCC(=O)N1C[C@H](n2cc(COC(=O)c3ccccc3)nn2)[C@@H](O)C[C@@H]1c1ccc(Cl)cc1	i	-7	x	0	x	-64%
CCc1nc2oc3ccc(C)cc3c(=O)c2cc1C(=O)OC	-5%	5	-2%	-8	0%	6.3µM*
O=C(Nc1nc2ccc(F)cc2s1)c1ccccn1	-33%	-25	-4%	-73*	0%	u
CCN(CC)CCCNC(=O)c1ccc2c(c1)NC(=O)C(CS(=O)(=O)Cc1cccc(Br)c1)N2 (stereo unspecified)	16µM*	-23	-2%	x	x	x
